“And” between values parts separate entries of the source, which are not always exact repeats. Identical values can stand only once. Hit rate of the full screen: of about 330,000 compounds, about 700 (0.21%) were called active. This is one part of a sample in which actives are shown more often than they occur.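 Rule for the calls: active = OD600 absorbance below the run mean of sample wells minus 3.6 SD, in any replicate (cut at about 0.56 in these data); inactive = the rest.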
Experiment: antibacterial activity against Escherichia coli – OD600, primary screen (AID 1053175)
Conditions: Escherichia coli growth, OD600, 23 h; hits give low values

SMILES	OD600 absorbance
CCCCNC(=O)c1cn(CC)c2cc(N3CCN(C(=O)c4ccco4)CC3)c(F)cc2c1=O	0.458 (active)
Cc1ccc(C)c(-c2cc(C(=O)NN=Cc3cccnc3)c3ccccc3n2)c1	0.67 (inactive)
CCCCCCn1cc(C(=O)O)c(=O)c2cc(F)c(N3CCCCC3)cc21	0.628 (inactive)
S=C(Nc1cccc(Cl)c1)Nc1ccc2c(c1)OCCO2	0.613 (inactive)
O=C(Nc1nnc(C2COc3ccccc3O2)o1)c1ccc(F)cc1 (stereo not given)	0.346 (active)
O=C(Nc1ccc(Br)cn1)c1ccc([N+](=O)[O-])o1	0.518 (inactive)
COc1ccc(C=NNC(=O)c2ccccc2[N+](=O)[O-])cc1CN1CCc2cc(OC)c(OC)cc2C1C (stereo not given)	0.712 (inactive)
CC=C(C)C(=O)NCCN1C2=NCC(C)N2CC1Cc1ccc(O)cc1 (stereo not given)	0.694 (inactive)
CC(=NNC(=O)c1ccc(F)cc1)c1ccccn1	0.506 (active)
CC(=O)NC(=S)Nc1ccc(NC(=S)NC(=O)c2ccc([N+](=O)[O-])cc2)cc1	0.699 (inactive)
CC(C)(C)C(=O)C=c1[nH]c(=O)c(=Cc2ccccc2F)s1	0.718 (inactive)
Cc1cc(C(=O)NN=Cc2cccc3ccccc23)c(C)o1	0.686 (inactive)
O=C(NCC(F)(F)F)Nc1nnc(C(F)(F)F)s1	0.494 (active)
O=C(O)CC1c2cc(F)ccc2S(=O)(=O)N1Cc1ccccc1 (stereo not given)	0.672 (inactive)
OCCNc1nc(Nc2ccc(Cl)c(Cl)c2)nc2ccccc12	0.392 (active)
Cc1ccc(C=NNC(=O)Cn2cnc3ccccc32)o1	0.676 (inactive)
CCOC(=O)C1C2COc3ccccc3C2N2C(=O)N(c3cccc(Cl)c3)C(=O)[C@@]12C (stereo not given in full)	0.65 (inactive) and 0.728 (inactive)
CC(C)CC(CSc1ccccc1)N1CCN(C)CCC1=O (stereo not given)	0.708 (inactive)
CC(=NNC(=O)c1c[nH]c2ccccc12)c1ccccn1	0.586 (inactive)
COc1cc(C=NNC(=O)NC23CC4CC(CC(C4)C2)C3)ccc1OCC(N)=O	0.652 (inactive)
C=Cc1ccc(C2=CC(=O)CC(c3ccc(OC)cc3)C2)cc1 (stereo not given)	0.663 (inactive)
c1ccc(Cc2ccc(OCCn3ccnc3)cc2)cc1	0.583 (inactive)
CC1COc2ccccc2N1C(=O)c1ccc(F)cc1 (stereo not given)	0.65 (inactive)
CCn1cc(S(=O)(=O)c2cccc(C)c2)c(=O)c2cc(F)c(N3CCN(C)CC3)cc21	0.662 (inactive)
COC(=O)c1cc(C(=O)NC(C)C2CC3CCC2C3)cc([N+](=O)[O-])c1 (stereo not given)	0.52 (active)
Cc1ccccc1C(=O)ON=C1CCS(=O)(=O)c2sccc21	0.706 (inactive)
O=C(NN=C/C(Br)=C\c1ccccc1)c1n[nH]c2c1CCC2	0.619 (inactive)
O=C(Nc1cc(Cl)cc(Cl)c1)C(NCCCO)c1ccccc1 (stereo not given)	0.697 (inactive)
CC(=NNC(=O)CCc1ccc(S(=O)(=O)N2CCOCC2)cc1)c1ccc(OC(F)F)cc1	0.715 (inactive)
CC(=NNC(=O)c1cccc(S(=O)(=O)N2CCCC2)c1)c1ccco1	0.651 (inactive)
